A selection: hits, their analogues and other compounds. The true share with any hit is near 8%.
KB-V1 MDR tox = qHTS assay for MDR1-selective chemotherapeutics: Primary screen using the drug-selected MDR subline cells KB-V1 | KB-V1 MDR cells viability, CellTiter-Glo, 72 h | Potency, µM (top dose mostly 46.1 µM), most hits filed as cytotoxic | actives 3.4% (n = 400,000) | AID 1347076, 2019; further: on the % scale 0 is the no-effect control and ±100 the full control effect; nearly all actives have a fitted effect of over 60% in size
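KB-V1 cells (P-gp-expressing MDR subline of KB-3-1) in phenol-red-free DMEM with 10% FBS were exposed to library compounds over a concentration series for 72 h at 37 degrees C. Viability read by CellTiter-Glo luminescence; concentration-effect curves fitted after normalization.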
HT1080 IDH1KD tx = qHTS for induction of synthetic lethality in tumor cells producing 2HG: qHTS for the HT-1080-IDH1KD cell line; HT-1080 IDH1 knockdown viability, ATP luminescence, 48 h; Potency, µM (series often up to 46.1 µM), for inactives: at the highest dose activity, negative = toxicity, most hits filed as cytotoxic; actives 2% (n = 360,000);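 further: 0% = DMSO wells and -100% = cell-free medium wells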
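Viability of IDH1-knockdown HT-1080 fibrosarcoma cells was assessed by CellTiter-Glo after 48 h at 37 °C with titrated compound; concentration-effect curves were classified by fit quality and response size.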
MCF10A rereplic = A quantitative high throughput screen for small molecules that induce DNA re-replication in MCF 10a normal breast cells. MCF 10A DNA re-replication, Hoechst nuclear intensity, 48 h. Potency, µM (series often up to 46.1 µM), for the others: top-dose activity, positive = re-replication, hits mostly activators. actives 2.9% (n = 350,000); further: % of control where 0% means no effect; nearly all actives have a fitted effect of over 50% in size
HT1080-NT tox = qHTS for induction of synthetic lethality in tumor cells producing 2HG: qHTS for the HT-1080-NT fibrosarcoma cell line | actives 1.6% (n = 360,000) | HT-1080-NT fibrosarcoma viability, CellTiter-Glo ATP luminescence, 48 h | Potency, µM (top dose mostly 46.1 µM), for inactives: at the highest dose activity, negative = less viability, most hits filed as cytotoxic | AID 686970, 2013;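 further: NT is the 2HG producing partner of a matched IDH1 knockdown line; 0% = DMSO-treated cells and -100% = media-only wells without cells; nearly all actives have a fitted effect of over 55% in size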
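Viability of the 2HG-overproducing fibrosarcoma line after 48 hours of compound exposure at 37 degrees C was determined by luminescence with CellTiter-Glo, and concentration-effect curves were then fitted and categorized.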
SW480 rereplic = A quantitative high throughput screen for small molecules that induce DNA re-replication in SW480 colon adenocarcinoma cells. SW480 DNA re-replication, Hoechst DNA content imaging, 48 h. Potency, µM (series often up to 46.1 µM), without a hit: top-dose re-replication activation, actives largely listed as activators. actives 1.8% (n = 340,000). AID 624297, 2012; further: % of control where 0% means no effect; nearly all actives have a fitted effect of over 55% in size
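250 cells/well; 23 nL cpd via pin tool; 48 hr, 37 C, 5% CO2; Hoechst 40 min; imager read of total nuclear intensity, ex 405/em 500-530 nm.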
KB-3-1 tox = qHTS assay for MDR1-selective chemotherapeutics: Primary screen using the parental adenocarcinoma cell KB-3-1. actives 1.4% (n = 400,000). Potency, µM (doses to about 46.1 µM), most hits filed as cytotoxic. AID 1347075, 2019. KB-3-1 viability, CellTiter-Glo ATP luminescence, 72 h; further: on the % scale 0 is the no-effect control and ±100 the full control effect; nearly all actives have a fitted effect of over 60% in size
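Cells are dispensed, compounds pinned in, plates held at 37 °C for 72 h, then CellTiter-Glo is added and luminescence read after 10 minutes. Cell line: parental KB-3-1 in phenol-red-free DMEM, 10% FBS.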
Numbers without * were called inactive; i = inactive; ? = inconclusive; . = no result given; [ ] = remark or other dose. The call rests on the fitted dose curve; in most records, active means well fitted curve in the direction sought with a large enough effect; inconclusive means small, poorly fitted or top-dose-only effect, or another doubt; inactive means no such curve, though single readings can be large; an effect the other way counts as inactive or inconclusive. Potency means the concentration at half of the fitted maximal effect.

SMILES	KB-V1 MDR tox	HT1080 IDH1KD tx	MCF10A rereplic	HT1080-NT tox	SW480 rereplic	KB-3-1 tox
CCCc1cc(C(=O)N/N=C/c2ccc(CC)s2)c2ccccc2n1	5.8µM*	3.66µM*	7.31µM*	?	20.6µM*	?
N#CCCN(Cc1ccccc1)C(=S)NC(=O)c1ccccc1	?	1.12µM*	26.0%	1.26µM*	?	i
O=C(c1ccc(CNS(=O)(=O)c2ccccc2)cc1)N1CCN(c2ccccn2)CC1	?	-9.9%	-5.1%	-13.7%	1.2%	i
COc1ccc(-c2[nH]c3ccccc3c2SCCNC(=O)c2ccccc2)cc1	i	?	16.7%	?	12.9%	20.6µM*
COC(=O)[C@@]12C[C@@H](CC(=O)NCc3cccc4ccccc34)C(=O)N(CCc3ccc(OC)c(OC)c3)C1=CCC(C)(C)C2	23.1µM*	-23.6%	.	?	.	?
Cc1cc(C(=O)CCl)c(C)n1-c1cccc(S(=O)(=O)N2CCOCC2)c1	16.4µM*	?	?	23.1µM*	16.3%	i
CCCCCCC(=O)N1CCC(c2nc3c(nnn3Cc3ccccc3Cl)c(=O)[nH]2)CC1	i	11.2µM*	0.5%	12.6µM*	14.8%	i
Cc1cc(C)n(-c2nc3cc(Cl)ccc3nc2Nc2ccc(CC(=O)O)cc2)n1	i	.	.	.	.	i
O=C(CN1CCN(Cc2ccc(Cl)cc2)C1=O)NCCCN1CCN(c2ccc(F)cc2)CC1	i	15.8µM*	?	?	?	?
CCOC(=O)c1ccccc1Nc1cn(C(C)=O)c2ccccc12	i	?	?	?	?	5.8µM*
C=CC(=O)Nc1ccc(CN2C(=O)N(c3c(Cl)c(OC)cc(OC)c3Cl)Cc3cnc(NCCCCN(CC)CC)nc32)cc1	i	14.6µM*	?	23.1µM*	?	11.6µM*
Cc1sc2nc(C(C)C)nc(SCC(=O)N3c4ccccc4CC3C)c2c1C (centres undefined)	18.4µM*	16.7%	?	8.0%	-2.6%	i
CCOC(=O)c1sc(NC(=O)C(OC(C)=O)c2ccccc2)nc1C (centres undefined)	i	1.7%	3.6%	5.2%	15.4%	i
CCOC(=O)c1ccc2nc(NC(C)=O)sc2c1	i	6.8%	5.0%	14.9%	-13.0%	i
CC(C)C(C)NC(=O)COc1ccc(S(=O)(=O)N2CCOCC2)cc1Cl (centres undefined)	?	3.4%	0.581µM*	0.8%	?	i
CCCN(CCC)C(=O)CC(c1ccccc1)c1ccc(C)cc1O (centres undefined)	7.31µM*	?	-3.3%	-3.0%	3.0%	i
COc1ccc(S(=O)(=O)n2nc(C)c(S(=O)(=O)N3CCC(C)CC3)c2C)cc1C	?	.	.	.	.	i
CC1(C)Cc2c(sc(NC(=O)Cc3ccccc3)c2C#N)C(C)(C)N1	i	-16.4%	.	-16.5%	.	i
O=C(CCC(F)(F)F)N1CCCC(CO)(CCc2ccccc2)C1 (centres undefined)	i	2.4%	0.651µM*	0.2%	?	i
CC1CCN(S(=O)(=O)N2CCCC(C(=O)NCc3ccc(F)cc3)C2)CC1 (centres undefined)	i	-3.2%	0.2%	-6.8%	15.7%	i
O=C(c1ccccc1)N1N=C(c2ccccc2)CC1c1ccc2nccnc2c1 (centres undefined)	7.31µM*	0.9%	15.4%	5.4%	0.0%	i
CCOC(=O)C1CCCN(C(=O)C2COc3ccccc3O2)C1 (centres undefined)	i	3.4%	11.6%	4.4%	?	i
O=C(Nc1nnc(SCc2cccc(F)c2)s1)c1ccco1	i	4.1%	0.291µM*	2.4%	-76.2%	i
CC1CCCCN1CCCOC(=O)c1ccccc1 (centres undefined)	.	.	?	.	4.1%	.
N#Cc1c(-c2ccc(F)cc2)cc(-c2ccccc2)nc1SCC(=O)NCC(=O)O	i	9.9%	-3.9%	-1.6%	16.4µM*	i
SMILES	KB-V1 MDR tox	HT1080 IDH1KD tx	MCF10A rereplic	HT1080-NT tox	SW480 rereplic	KB-3-1 tox
O=C(C[n+]1cc(-c2ccccc2)n2c1CCCCC2)c1ccc(Cl)cc1	i	-2.7%	-4.9%	-1.9%	-13.7%	?
Cc1cccc(NC(=O)CSc2nc3ccccc3nc2N2CCCCC2)c1C	i	.	.	.	.	i
O=[N+]([O-])c1ccc(NN=Cc2cccc(O)c2)nc1	i	-28.4%	16.4µM*	-14.5%	?	i
CC(=O)Nc1nonc1-c1nnc(SCc2ccc(F)cc2)n1C	i	.	.	.	.	i
CCOC(=O)c1ccc2nc(Nc3nc4ccc(F)cc4s3)sc2c1	?	-0.4%	10.3µM*	-0.4%	1.5%	i
CCN(CC)c1ccc(N=Cc2ccccc2[N+](=O)[O-])cc1	i	?	?	-25.7%	2.59µM*	i
Cc1cc2nc(C3CCN(Cc4nnnn4Cc4cccs4)CC3)[nH]c2cc1C	i	1.26µM*	19.2%	?	?	?
O=C(COC(=O)c1cc(-c2ccccc2)nc2c(Cl)cccc12)c1ccc(F)cc1	i	.	.	.	.	i
CCOC(=O)c1[nH]c(C)c(CCC(=O)Nc2cc(Cl)c(OC)cc2OC)c1C	?	.	.	.	.	i
c1ccc(-c2nnc(-c3ccco3)o2)cc1	i	12.7%	4.6%	7.5%	0.1%	i
Cc1ccc(/C=C2\SC(=S)N(C3CCS(=O)(=O)C3)C2=O)o1 (centres undefined)	i	-29.1%	0.8%	-14.1%	16.4µM*	i
COCc1c(C(=O)Nc2ccc(C)c(S(=O)(=O)N3CCOCC3)c2)oc2ccccc12	4.61µM*	-1.8%	?	6.4%	-1.2%	?
CCOC(=O)c1c(C)c(-c2ccccc2)n(CC(=O)Nc2cc(OC)cc(OC)c2)c1C	i	.	.	.	.	i
CC(C)c1nc2ccc(C(=O)Nc3ccccc3F)cc2o1	i	.	.	.	.	?

From PubChem
